Screening results as filed in PubChem BioAssay.
ST2 IL33 inh: blocks human ST2 binding to IL-33 | AID 1259354 | inhibition, % for hits at 17 µM | 2.3% of 78,000 active | AlphaLISA ST2-Fc/biotin-IL-33 interaction, 1 h | Q01638; in the data active = inhibition above about 30%
Target sequence (Q01638 whole entry, looked up): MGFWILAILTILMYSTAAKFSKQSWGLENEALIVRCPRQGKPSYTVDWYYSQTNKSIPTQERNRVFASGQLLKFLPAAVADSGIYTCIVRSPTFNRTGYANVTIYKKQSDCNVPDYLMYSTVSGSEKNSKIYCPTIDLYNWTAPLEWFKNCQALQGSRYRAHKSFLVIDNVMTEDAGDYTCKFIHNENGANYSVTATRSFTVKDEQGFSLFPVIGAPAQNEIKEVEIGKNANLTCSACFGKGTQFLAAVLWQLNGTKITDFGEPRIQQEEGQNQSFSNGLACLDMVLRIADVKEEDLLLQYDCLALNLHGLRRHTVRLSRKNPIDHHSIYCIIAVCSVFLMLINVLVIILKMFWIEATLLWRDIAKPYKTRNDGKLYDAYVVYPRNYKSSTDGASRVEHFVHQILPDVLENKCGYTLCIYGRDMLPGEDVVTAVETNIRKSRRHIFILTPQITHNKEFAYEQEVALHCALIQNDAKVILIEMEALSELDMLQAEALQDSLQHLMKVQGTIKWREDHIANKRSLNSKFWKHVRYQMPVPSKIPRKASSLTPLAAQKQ
An asterisk follows results filed as active; i = inactive. This is one part of a sample in which hits are shown more often than they occur.

SMILES	ST2 IL33 inh
CC(NS(=O)(=O)c1cccc2cccnc12)c1ccccc1 (stereo not drawn)	i
CC(=O)c1ccc(NC(=O)c2cc(-c3ccc4c(c3)OCO4)on2)cc1	31%*
Cc1[nH]nc(-n2ccnc2)c1[N+](=O)[O-]	i
CCN(C)c1ccc(/C=C2/C(=O)NN(c3cccc(Br)c3)C2=O)cc1	39%*
O=C(c1ccc(Cl)cc1)n1c(=O)oc2ccc(Cl)cc21	i
COc1cccc(CCn2ccnc2-c2ccco2)c1OC	i
CCOC(=O)Cc1csc(NC(=O)c2cnc3scc(C)n3c2=O)n1	i
CC(C)Oc1ccccc1OCCN1CCNCC1	i
CCOc1cc(/C=C2\C(=O)Nc3ccc(Br)cc32)c(Br)cc1OC	41%*
O=C(CCS(=O)(=O)c1cccc2nonc12)Nc1ccc(Cl)cc1	i
O=c1/c(=C/c2ccccc2F)sc2nc3ccccc3n12	i
Cc1ccccc1OCC(=O)NC1CC1	i
COC(=O)CSc1nnc(COc2ccccc2)o1	i
Cc1csc(=Nc2ccccc2)n1CC(O)c1ccc([N+](=O)[O-])cc1 (stereo not drawn)	39%*
CC1=NN(c2ccccc2)C(=O)C1C(c1cccc(Cl)c1)C(C#N)C#N (stereo not drawn)	62%*
COc1cc(C(Nc2cccc(C)n2)c2ccc3ccc(C)nc3c2O)ccc1O (stereo not drawn)	i
COc1cc([N+](=O)[O-])ccc1N1CCCC1	38%*
CCOC(=O)C1(CCCc2ccccc2)CCN(C(=O)c2csc(SC)n2)CC1	i
Fc1ccc(C2C=C(c3cccs3)Nc3ncnn32)cc1 (stereo not drawn)	i
COc1ccc(N(C(=O)c2ccc3c(c2)OCO3)C2C=CS(=O)(=O)C2)c(OC)c1 (stereo not drawn)	i
Cc1ccc(C(=O)Nc2c3c(nn2-c2ccc(Cl)cc2)CSC3)cc1	i
COc1ccccc1-n1cc2c([N+](=O)[O-])cc([N+](=O)[O-])cc2n1	35%*
Cc1ccc(/C=C2/SC(N3CCCC3)=NC2=O)cc1	i
COc1ccc(-n2nc3c(c2NC(=O)c2cccs2)CS(=O)C3)cc1 (stereo not drawn)	i
O=C(O)/C=C/c1ccc(S(=O)(=O)Nc2cccnc2)cc1	i
SMILES	ST2 IL33 inh
COc1ccc(-n2nc(C(=O)NC3CC3)c3c4ccccc4n(C)c3c2=O)cc1Cl	i
CC1CCCN(CC(O)COc2ccc(C3CCCCC3)cc2)C1 (stereo not drawn)	i
O=C1CSC(c2ccc(Br)cc2)N1C1CCCCC1 (stereo not drawn)	i
CC(C)(C)NC(=O)/C(=C\c1cccnc1)NC(=O)c1ccco1	i
O=C(CCS(=O)(=O)c1cccc2cccnc12)Nc1ccc(F)cc1	i
NC(=O)c1cn(-c2ccccc2)nc1-c1ccc(Br)cc1	i
Fc1cccc2c1NC(c1ccc(Br)cc1)C1CC=CC21 (stereo not drawn)	42%*
COc1cc2c(C(=O)N3CCCc4ccccc43)cn(C)c(=O)c2cc1OC	i
COc1cc([N+](=O)[O-])ccc1N	i
CS(=O)(=O)N(CC(=O)Nc1ccc(C(N)=O)cc1)c1ccc(Cl)cc1	i
C=CCNC(=O)C(C)Sc1ccc(Cl)cc1 (stereo not drawn)	i
CCOC(=O)c1ccc(Nc2ncnc3c2cnn3-c2ccc(Cl)cc2)cc1	i
COc1ccc(CN2C(=Nc3ccccc3)S[C@H]3[C@@H]2[C@@H](O)[C@H](O)C[C@@H]3C(N)=O)cc1	i
CC(C)=Cc1oc2c(Cl)cc(Cl)cc2c1N1CCOCC1	30%*
CCc1ccccc1NC(=O)c1c(OC)cccc1OC	i
COc1ccc(N(C(=O)c2ccc(F)cc2)C2C=CS(=O)(=O)C2)cc1 (stereo not drawn)	i
CCCn1c(CCNC(=O)C(C)(C)C)nc2ccccc21	i
O=[N+]([O-])c1ccc(CN2CCSCC2)cc1	i
NC(=O)c1c(NC(=O)Cc2ccc(Cl)cc2)sc2c1CCC2	i
C(=C\c1cc(/C=C/c2ccccc2)ncn1)/c1ccccc1	i
NC(=O)CN1C(=O)CC(c2ccco2)Sc2ccccc21 (stereo not drawn)	i
Cn1c(=O)c2c(nc(Cl)n2Cc2ccccc2Br)n(C)c1=O	i
CN1[C@@H](CCC(=O)Nc2ccccc2)CNC(=O)[C@@H]2[C@H]1CCN2Cc1ncc[nH]1	i
CCN(CC)C(=O)C1c2ccccc2C(=O)N2CCc3ccccc3C12 (stereo not drawn)	i
CC1(O)c2ccccc2C(=O)N1Cc1ccccc1 (stereo not drawn)	i
SMILES	ST2 IL33 inh
O=C1C(Nc2ccccc2)=CC(c2ccccc2[N+](=O)[O-])N1c1ccccc1 (stereo not drawn)	30%*
CCCCc1cc(C[C@H]2CNCC[C@H]2CC(=O)N2CCN(C(C)=O)CC2)no1	43%*
COc1ccc(C2=NN(C(=O)CCCC(=O)O)C(c3cc4ccc(C)cc4nc3Cl)C2)cc1 (stereo not drawn)	i
CCOC(=O)c1ccc2[nH]cc(C(=O)c3ccc(C)cc3)c(=O)c2c1	i
COc1cccc(CC2(C3CCNCC3)NC(=O)NC2=O)c1 (stereo not drawn)	i
CCc1ccc(NC(=O)CCCn2nc([N+](=O)[O-])c(Cl)c2C)cc1	i
CC(=O)n1c2ccccc2c2cc([N+](=O)[O-])ccc21	i
COc1ccc(C2=Cc3cc(OC)c(OC)cc3/C(=C/c3ccccc3)O2)cc1	i
COc1ccccc1-c1cc(C(F)(F)F)nc(NC2CCCC2)n1	i
CCSc1oc(-c2cccs2)nc1S(=O)(=O)c1ccc(C)cc1	i
COCCNC(=O)c1ccc(CS(=O)c2ccccc2OC)o1 (stereo not drawn)	i
CC(C)CNC(=O)c1ccc(NC(=O)c2ccccc2I)cc1	i
Cc1ccc(S(=O)(=O)N2CCCCC2)cc1C(=O)NC1CCCCC1	i
Cc1ccc(-n2c(SCC(=O)NCCc3ccccc3)nc3c(c2=O)SCC3)cc1	31%*
COc1cc(NC(=O)C(C(C)C)N2C(=O)c3ccccc3C2=O)c(OC)cc1Cl (stereo not drawn)	41%*
COc1ccc(NC(=O)c2cc3cc4ccc(C)cc4nc3s2)cc1OC	i
Cc1ccc(CN2CCCC(CO)C2)cc1 (stereo not drawn)	i
CCc1ccc(CN(C)Cc2cn[nH]c2-c2cc(OC)c(OC)c(OC)c2)nc1	i
COc1ccc(C2=C/C(=C\c3ccc(C)o3)C(=O)O2)cc1	i
CNC(=O)CN(c1ccc(OC)cc1)S(=O)(=O)c1ccc(C)cc1	i
O=C(Nn1cnnc1)c1ccccc1Cl	56%*
O=C(Nc1cc(Cl)cc(Cl)c1)c1ccccc1Cl	i
CC(C)(C)OC(=O)CSc1ncnc2sc3c(c12)CCCC3	i
CC(C)(C)C(=O)Nc1ncnc2sc3c(c12)CCCC3	i
COc1ccc(/C=C2\SC(=O)N(c3ccc(O)cc3)C2=O)cc1	i
C/C(=C\c1ccccc1)c1nc2ccc([N+](=O)[O-])cc2[nH]1	i
